ROC1-CUL1 inh = human ROC1-CUL1 E3 ligase inhibition; P62877+Q13616; in vitro K48 di-Ub FRET, acceptor:donor ratio, 45 min; inhibition, % at 10 µM; hit rate 0.6% among 140,000; in the data active = inhibition above about 25%
Target sequence (P62877 whole entry, looked up): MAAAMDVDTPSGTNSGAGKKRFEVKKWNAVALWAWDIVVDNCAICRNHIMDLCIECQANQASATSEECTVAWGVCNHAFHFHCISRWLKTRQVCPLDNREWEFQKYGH
Target sequence (Q13616 whole entry, looked up): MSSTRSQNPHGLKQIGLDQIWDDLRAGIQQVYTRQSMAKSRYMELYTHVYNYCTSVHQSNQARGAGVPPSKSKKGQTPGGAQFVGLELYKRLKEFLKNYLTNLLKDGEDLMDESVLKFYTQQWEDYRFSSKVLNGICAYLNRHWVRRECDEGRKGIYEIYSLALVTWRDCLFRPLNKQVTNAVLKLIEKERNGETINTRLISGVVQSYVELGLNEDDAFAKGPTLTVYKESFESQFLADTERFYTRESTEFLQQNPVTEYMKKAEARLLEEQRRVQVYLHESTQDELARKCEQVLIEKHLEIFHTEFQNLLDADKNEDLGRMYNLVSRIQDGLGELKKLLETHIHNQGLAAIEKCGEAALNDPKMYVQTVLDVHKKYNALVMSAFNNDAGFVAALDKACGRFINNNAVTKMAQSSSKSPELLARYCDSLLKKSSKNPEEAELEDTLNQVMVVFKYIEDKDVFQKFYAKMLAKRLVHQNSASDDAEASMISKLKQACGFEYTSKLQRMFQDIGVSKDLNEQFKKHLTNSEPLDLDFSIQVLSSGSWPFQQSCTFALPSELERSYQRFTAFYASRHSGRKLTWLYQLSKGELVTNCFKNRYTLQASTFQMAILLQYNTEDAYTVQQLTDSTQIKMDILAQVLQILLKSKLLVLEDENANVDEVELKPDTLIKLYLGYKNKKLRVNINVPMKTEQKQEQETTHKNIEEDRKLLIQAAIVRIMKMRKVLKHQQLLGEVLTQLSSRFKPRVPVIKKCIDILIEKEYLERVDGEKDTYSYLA
* = called active by the depositor. Shown is part of a subset that was picked to be rich in hits.

SMILES | ROC1-CUL1 inh
CC1C(=NC(=O)CSc2nnc(Cc3ccccc3)o2)C(=O)N(c2ccccc2)N1C (stereo unspecified) | -1
CC(C)Oc1c(-c2ccco2)c(=O)c1=O | 69*
Cc1cc(C)cc(NS(=O)(=O)c2c(C)cc(N3CCCC3=O)cc2C)c1 | 3
O=C1CC(=O)c2c(c3c(n(-c4ccccc4)c2=O)CCCCC3)O1 | -4
C[n+]1c2ccccc2n2nc3c(cc21)c1cccnc1c1ncccc31 | -4
O=C1NC(=S)NC(=O)C1=Cc1c(OCc2ccc(Br)cc2)ccc2ccccc12 | 58*
COc1cc(C(C2C(=O)Oc3ccc(C)cc3C2=O)C2C(=O)Oc3ccc(C)cc3C2=O)cc(OC)c1OC (stereo unspecified) | 4
CC1(C)OC(=O)C(C=NNC(=O)c2ccccc2O)C(=O)O1 | 14
Cc1cc(C)cc(N2C(=O)NC(=O)/C(=C\c3ccc(Br)o3)C2=O)c1 | 94*
CCN(CC)c1ccc(/C=C2\C(=O)NN(c3ccc(Cl)c(Cl)c3)C2=O)cc1 | 2
CCOc1ccc(S(=O)(=O)Nc2cc3c(C(=O)OC)c(COC)oc3c3ccccc23)cc1 | 4
CCCCOc1ccc(C(=O)C2C(=O)C(=O)N(CCOC)C2c2ccc(CC)cc2)cc1C (stereo unspecified) | 41*
CCN(CC)C(=O)c1c(NC(=O)c2ccco2)sc2c1CCC(C(C)(C)C)C2 (stereo unspecified) | 14
N#C/C(=C\c1ccccc1)S(=O)(=O)c1ccccc1 | 0
O=C(O)c1ccnc(SCC(=O)c2ccccc2)c1 | 6
COc1ccccc1-c1nnc2sc(/C=C/c3ccco3)nn12 | 20
CC(C)(C)c1ccc(/C=C/c2[nH]c(=O)[nH]c(=O)c2[N+](=O)[O-])cc1 | 99*
CN1CC=C2C(C#N)C(=N)C(C#N)(C#N)C(c3ccc(Br)s3)C2C1 (stereo unspecified) | 45*
COC(=O)c1cc(-c2ccc(/C=C3/SC(=O)NC3=O)o2)ccc1Cl | -4
CCCCCCN1C(=O)/C(=C/c2cc(OC)c(OC)c(OC)c2)N(C)C1=S | 3
COc1ccc(N2CCN(C(=O)CC(C)C)CC2)cc1 | -8
Nc1ncc(CNC2COc3ccccc3C2)cn1 (stereo unspecified) | 8
CCc1ccc(N2NC(=O)/C(=C/c3ccc(-c4ccc(S(=O)(=O)Nc5nccs5)cc4)o3)C2=O)cc1 | 93*
O=C(O)Cn1cc(/C=C2\SC(=Nc3ccccc3)N(c3ccccc3)C2=O)c2ccccc21 | 97*
CCOC(=O)C(Cc1c[nH]c2ccccc12)NC(=O)CN1C(=O)c2ccccc2C1=O (stereo unspecified) | -6
SMILES | ROC1-CUL1 inh
O=S(=O)(O)SCCN1CCc2ccccc21 | 28*
O=C(O)CCNc1cccc2ncccc12 | 81*
COc1cc2c(c(OC)c1)C(=O)C2 | 3
Cc1ccc(CSc2nnc(NC(=O)c3sc4cc(C)ccc4c3Cl)s2)cc1 | 6
Cc1c(C(=O)O)cccc1-n1c(C)cc(/C=N/NC(=O)c2cc3ccccc3o2)c1C | 1
Clc1ccc(C2=CC=Nn3c(Cc4ccccc4)nnc3S2)cc1 | 11
CCc1cc2c(cc1OC(C)=O)C(=O)c1ccccc1C2=O | 10
O=C(C1CCCC1)N1CCC(C2CCN(Cc3cccnc3)CC2)C1 (stereo unspecified) | 5
CCOc1ccc2nc(N3CCCN(Cc4ccc(NC(C)=O)cc4)CC3)nc(C)c2c1 | 1
COC(=O)c1cccc(C(=O)N2CCC(C(Cc3ccccc3)N(C)C(=O)Cn3cccn3)CC2)c1 (stereo unspecified) | -3
COc1ccc(C(=O)Oc2ccc(C(c3c(C)[nH][nH]c3=O)c3c(C)[nH][nH]c3=O)cc2OC)cc1 | 13
O=C1NN(c2ccc(Cl)cc2)C(=O)/C1=C/c1ccc2c(c1)OCO2 | 8
CN(C(=O)c1cn(Cc2cccc3ccccc23)nn1)C1CCOC1 (stereo unspecified) | 0
CCn1c(=N)n(CC(=O)c2cccs2)c2ccccc21 | -4
C#Cc1cccc(C(=O)N2CCc3onc(-c4cccc(F)c4)c3C2)c1 | 3
COc1cc(C2c3cc(Cl)c4ccccc4c3OC(=N)C2C#N)cc(OC)c1OC (stereo unspecified) | -8
Cc1ccc(-c2cc(C(F)(F)F)n3nc(C(=O)N(C)Cc4cn(C)nc4C)cc3n2)cc1 | 2
CCCN(CCC)S(=O)(=O)c1ccc(NC(=O)CCCc2ccccc2)cc1 | -5
CS(=O)(=O)c1ccc2c(c1)SC(NC(=O)CCN1C(=O)c3ccccc3C1=O)N2 (stereo unspecified) | 1
CC1=NC(=O)NC(c2cc(C(C)(C)C)c(O)c(C(C)(C)C)c2)C1C(=O)NCc1ccccc1 (stereo unspecified) | -3
COc1cc(C2C3=C(CC(C)(C)CC3=O)OC(=N)C2C#N)ccc1OCc1ccccc1 (stereo unspecified) | -2
Cc1cc(=O)oc2cc(OC(=O)c3ccc(=O)oc3)ccc12 | 8
N#Cc1c(N)[n+]([O-])c2cc(NCCO)c(F)cc2[n+]1[O-] | 28*
Cc1ccc(-c2[nH]nc3c2C(c2ccsc2)C(C#N)C(=N)O3)cc1 (stereo unspecified) | -5
O=[N+]([O-])c1ccc(N2CCCCC2)nc1 | 4
SMILES | ROC1-CUL1 inh
Cc1ccc(S(=O)(=O)N=C2C=C(C3C(=O)CC(C)(C)CC3=O)C(=O)c3ccccc32)cc1 | -2
O=C1NN(c2ccccc2)C(=O)/C1=C/c1ccc(OCc2ccccc2)cc1 | -13
CCc1ccc(/C=C/C(=O)C2C=C(Br)C=CC(=O)C2=O)cc1 (stereo unspecified) | 0
Cc1nc2sc3c(c2c(C)c1C)NC(=O)CC3=O | -6
O=C(Nc1ccc(F)cc1)N1CCC(n2cc(Cc3ccccc3)nn2)CC1 | 18
CCc1ccc(CNc2ccc(O)cc2)cc1 | -15
O=S(=O)(Nc1cc(Sc2ncn[nH]2)c(O)c2ccccc12)c1ccc2ccccc2c1 | 84*
CCCOc1ccc([N+](=O)[O-])cc1NS(=O)(=O)c1ccc(N)cc1 | -6
N#CC1=C(c2ccccc2)CC(C(F)(F)F)=NC1=S | 6
COc1ccc(CC(=O)Nc2nc3c(s2)CCCC3)cc1 | 2
O=S(=O)(Nc1cc(Sc2nnnn2-c2ccccc2)c(O)c2ccccc12)c1ccccc1 | 5
COc1ccc(CCNC(=S)Nc2cc(Cl)ccc2Cl)cc1OC | -3
CC(C)C(C(=O)O)n1c(O)c(C=C2C=Nc3ccccc32)sc1=S (stereo unspecified) | 25*
COc1ccc(/C=C2\SC(=S)N(C3CCCCC3)C2=O)cc1O | -5
CCCCC(=O)Nc1cccc2cccc(S(=O)(=O)O)c12 | 95*
CC(=O)C(C(C)=O)C1=CC(=O)C(=O)c2ccccc21 | 103*
Cc1ccc(N2NC(=O)/C(=C/c3cccc(Br)c3)C2=O)cc1 | -12
O=C(c1coc(COc2cccc3cccnc23)n1)N1CCc2ccccc2C1 | 0
COc1ccc(C2Sc3ccccc3N=C3c4ccccc4C(=O)C32)cc1 (stereo unspecified) | -6
COc1nc(N/N=C/c2ccc(F)cc2)nc(N2CCOCC2)n1 | 3

Bioassay records from PubChem BioAssay.
